According to PubChem BioAssay AID1159580 (chemical genetic matrix, 2015):
Where “and” joins values, the source holds several entries; their conditions need not be identical. Identical values can stand only once. Out of some 5,500 compounds screened, about 2,000 (36%) were called active. Inconclusive results (about 18%) are left out. Cut-off read from the data, not from the text of the source: active = normalized growth mostly below about 0.91 (no sharp cut-off); inconclusive = no clear call, values can overlap the other calls; inactive = mostly above about 0.92. This is one part of the list.

Test: chemical genetic growth profiling, strain panel (AID 1159580);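 note: tested at 20 µM; growth read once vehicle control cultures reached saturation at 30 °C; 1 = growth at the plate median or of vehicle wells; lower values mean less growth of the strain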
Details: S. cerevisiae deletion strains, growth OD

Measured: normalized growth

Cc1c(N(C)C)c(=O)n(-c2ccccc2)n1C
inactive: locus YAL013W, strain DEP1, hits give low values 0.994 | locus YAL021C, strain ccr4, hits give low values 0.981 | locus YAL026C, strain drs2, hits give low values 0.977 | locus YAL030W, strain snc1, hits give low values 0.982 | locus YBL061C, strain skt5, hits give low values 1 | locus YBR009C, strain hhf1, hits give low values 0.976 | locus YBR021W, strain FUR4, hits give low values 1.01 | locus YBR023C, strain chs3, hits give low values 0.983 | locus YBR171W, strain sec66, hits give low values 0.987 | locus YBR229C, strain ROT2, hits give low values 0.978 | locus YBR231C, strain swc5, hits give low values 0.99 | locus YBR279W, strain paf1, hits give low values 0.996 | locus YCL011C, strain gbp2, hits give low values 1.01 | locus YCL016C, strain dcc1, hits give low values 0.993 | locus YCL029C, strain bik1, hits give low values 0.972 | locus YCL061C, strain MRC1, hits give low values 0.979 | locus YCL069W, strain vba3, hits give low values 1 | locus YCR088W, strain abp1, hits give low values 1 | locus YDL005C, strain med2, hits give low values 0.96 | locus YDL035C, strain GPR1, hits give low values 0.995 | locus YDL040C, strain nat1, hits give low values 0.991 | locus YDL074C, strain BRE1, hits give low values 0.984 | locus YDL101C, strain DUN1, hits give low values 0.983 | locus YDL134C, strain PPH21, hits give low values 0.997 | locus YDL185W, strain tfp1, hits give low values 0.962 | locus YDL192W, strain arf1, hits give low values 0.98 | locus YDR001C, strain nth1, hits give low values 0.994 | locus YDR069C, strain doa4, hits give low values 0.971 | locus YDR101C, strain arx1, hits give low values 0.99 | locus YDR137W, strain rgp1, hits give low values 0.986 | locus YDR150W, strain NUM1, hits give low values 0.993 | locus YDR159W, strain sac3, hits give low values 0.948 | locus YDR162C, strain NBP2, hits give low values 0.993 | locus YDR195W, strain ref2 0.934 | locus YDR297W, strain sur2, hits give low values 1 | locus YDR318W, strain mcm21, hits give low values 0.989 | locus YDR334W, strain swr1, hits give low values 0.987 | locus YDR335W, strain msn5, hits give low values 0.993 | locus YDR388W, hits give low values 0.998 | locus YDR392W, strain spt3, hits give low values 1 | locus YDR502C, strain sam2, hits give low values 0.999 | locus YEL003W, strain gim4, hits give low values 0.997 | locus YEL037C, strain rad23, hits give low values 0.998 | locus YEL061C, strain CIN8 (second series), hits give low values 1.01 | locus YEL061C, strain CIN8, hits give low values 0.996 | locus YER015W, strain faa2, hits give low values 0.995 | locus YER016W, strain bim1, hits give low values 0.999 | locus YER110C, hits give low values 0.981 | locus YER111C, strain swi4, hits give low values 0.983 | locus YER155C, strain BEM2 (second series), hits give low values 0.989 | locus YER155C, strain BEM2, hits give low values 0.995 | locus YER167W, strain BCK2, hits give low values 0.99 | locus YFR010W, strain ubp6, hits give low values 0.986 | locus YGL078C, strain dbp3, hits give low values 0.997 | locus YGL086W, strain mad1, hits give low values 1 | locus YGL167C, strain pmr1, hits give low values 0.982 | locus YGL173C, strain kem1, hits give low values 0.96 | locus YGL227W, strain vid30, hits give low values 0.984 | locus YGL240W, strain doc1, hits give low values 0.972 | locus YGL248W, strain PDE1, hits give low values 0.998 | locus YGL253W, strain hxk2, hits give low values 1.02 | locus YGR078C, strain PAC10, hits give low values 0.985 | locus YGR135W, strain pre9, hits give low values 0.991 | locus YGR229C, strain SMI1, hits give low values 0.992 | locus YGR252W, strain gcn5, hits give low values 1.1 | locus YHR013C, strain ard1, hits give low values 0.964 | locus YHR027C, strain rpn1, hits give low values 0.996 | locus YHR030C, strain SLT2, hits give low values 0.976 and 1.04 | locus YHR079C, strain IRE1 (second series), hits give low values 0.99 | locus YHR079C, strain IRE1, hits give low values 1.01 | locus YHR094C, strain hxt1, hits give low values 0.978 | locus YHR129C, strain ARP1, hits give low values 0.993 | locus YHR142W, strain chs7, hits give low values 1.02 | locus YHR200W, strain rpn10, hits give low values 0.999 | locus YIL066C, strain RNR3, hits give low values 0.992 | locus YIL073C, strain SPO22, hits give low values 0.923 | locus YIL125W, strain kgd1, hits give low values 0.99 | locus YIR030C, strain dcg1, hits give low values 0.99 | locus YJL092W, strain hpr5, hits give low values 1 | locus YJL095W, strain BCK1 (second series), hits give low values 0.997 | locus YJL095W, strain BCK1, hits give low values 0.966 and 1.04 | locus YJL115W, strain asf1, hits give low values 0.995 | locus YJL129C, strain trk1, hits give low values 0.983 | locus YJL134W, strain LCB3, hits give low values 0.997 | locus YJL154C, strain vps35, hits give low values 0.987 | locus YJL166W, strain qcr8, hits give low values 0.982 | locus YJL168C, strain set2, hits give low values 0.99 | locus YJL187C, strain SWE1 (second series), hits give low values 0.975 | locus YJR043C, strain POL32, hits give low values 0.986 | locus YJR066W, strain TOR1, hits give low values 0.972 | locus YJR075W, strain HOC1, hits give low values 0.997
